Data from PubChem BioAssay AID504773 (Broad Institute, 2011).
Results with a measured potency or affinity are listed apart. Calls of active or inactive are those of the source.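 Rule for the calls: active = polarization signal falls with dose and the fitted half-maximal concentration is at or below ten times the sample's top valid dose; inconclusive = flat curve at 30 to 70% inhibition, or poor fit; inactive = signal rises, flat within 30%, or potency beyond limit.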

What follows are compounds tested against Golgi-associated PDZ and coiled-coil motif-containing protein (Homo sapiens) (UniProt Q9HD26) (assay: CAL PDZ peptide-binding inhibitors, dose response, biochemical, fluorescence polarization, Cerulean-tagged CAL PDZ, cherry-picks (AID 504773;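 note: 0% = DMSO neutral wells and -100% = excess unlabeled competitor peptide wells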)). Settings: 1 h; series mostly up to 50 µM; activity change, negative = inhibition: at the top concentration.

Q: C=CCOc1c(Cl)cc(CNn2cn[nH]c2=S)cc1OC was tested. Which “activity change, negative = inhibition” value did it give?
A: 29.5% (inactive)

Q: Which “activity change, negative = inhibition” value does the source give for COc1ccc(S(=O)(=O)N2CCOCC2)cc1NC(=O)CN1CCCCCC1 here?
A: 4.33% (inactive)

Q: Cc1ccc(C)c(N(CC(=O)NC(C)(C)C)C(=O)CCC(=O)Nc2nccs2)c1 was tested. Which “activity change, negative = inhibition” value did it give?
A: 3.45% (inactive)

Q: With CCOc1ccccc1N(CC(=O)Nc1cccc2ccccc12)S(C)(=O)=O as the compound, how does the “activity change, negative = inhibition” value read?
A: 7.9% (inactive)

Q: With COc1ccc(C(=O)Nc2nccs2)cc1 as the compound, how does the “activity change, negative = inhibition” value read?
A: 19.6% (inactive)

Q: How did the “activity change, negative = inhibition” value turn out when O=C1OC2(CCCCC2)OC(=O)C1=CNc1nc2ccccc2s1 was run?
A: 6.24% (inactive)

Q: For Cc1cccc(CN2CCc3c([nH]c4ccccc34)C2CC(C)C)n1 (configuration not stated), which “activity change, negative = inhibition” value is on record?
A: 7.87% (inactive)

Q: How did the “activity change, negative = inhibition” value turn out when CCC(C(=O)NN1C(=O)c2ccccc2C1=O)c1ccccc1 (configuration not stated) was run?
A: -29.2% (inactive)

Q: COC(=O)C1CCN(C(=O)/C(C)=C\c2ccccc2)CC1 was tested. Which “activity change, negative = inhibition” value did it give?
A: -13.2% (inactive)

Q: For COC(=O)c1ccc(CNC(=O)COC(=O)c2cc(Cl)nc(Cl)c2)cc1, which “activity change, negative = inhibition” value is on record?
A: -30% (inactive)

Q: How did the “activity change, negative = inhibition” value turn out when CCn1c(=O)c(C(C)=O)c(O)c2ccccc21 was run?
A: 7.91% (inactive)

Q: With O=C1c2ccccc2C(=O)N1CSc1nnnn1-c1ccccc1 as the compound, how does the “activity change, negative = inhibition” value read?
A: 13.4% (inactive)

Q: For Cc1ccc(S(=O)(=O)N2CCN(C(=O)N(C)C)CC2)cc1, which “activity change, negative = inhibition” value is on record?
A: 31.8% (inactive)

Q: Which “activity change, negative = inhibition” value does the source give for Cc1ccc2nc3c(nc2c1)-c1ccccc1C3=O here?
A: 23.8% (inactive)

Q: How did the “activity change, negative = inhibition” value turn out when CCc1nnc(NS(=O)(=O)c2ccc(NC(=O)CCC(=O)O)cc2)s1 was run?
A: -39.5% (inactive)

Q: COn1c(SCc2ccccc2)nc2ccccc2c1=O was tested. Which “activity change, negative = inhibition” value did it give?
A: -44.9% (inactive)

Q: With CC(=O)Nc1ccc(N/C=C/C(=O)c2ccccc2)cc1 as the compound, how does the “activity change, negative = inhibition” value read?
A: 14.7% (inactive)

Q: How did the “activity change, negative = inhibition” value turn out when O=C(CSc1nc2c(sc3ccccc32)c(=O)n1Cc1ccccc1)NCC1CCCO1 (configuration not stated) was run?
A: 13.4% (inactive)

Q: With COc1cc(Br)c(C(=O)c2nccc3cc(OC)c(OC)cc23)cc1OC as the compound, how does the “activity change, negative = inhibition” value read?
A: -27.4% (inactive)

Q: With O=C(NC1CCCN(Cc2ccc(Cl)cc2)C1)c1cccc(N2CCCC2=O)c1 (configuration not stated) as the compound, how does the “activity change, negative = inhibition” value read?
A: 9.36% (inactive)

Q: CS(=O)(=O)N(CC(=O)N1CCOCC1)c1cccc(F)c1 was tested. Which “activity change, negative = inhibition” value did it give?
A: 6.89% (inactive)

Q: Cc1ccc2nc(NC(=O)COC(=O)c3ccncc3)sc2c1 was tested. Which “activity change, negative = inhibition” value did it give?
A: 5.09% (inactive)

Q: Which “activity change, negative = inhibition” value does the source give for CNC(=O)c1nnn(Cc2ccccc2)c1NC(C)=O here?
A: 3.9% (inactive)

Q: O=C(Nc1ccc([N+](=O)[O-])cc1)Nc1cnccn1 was tested. Which “activity change, negative = inhibition” value did it give?
A: 2.29% (inactive)

Q: C[n+]1ccc(C(=O)Nc2ccccc2Cl)cc1 was tested. Which “activity change, negative = inhibition” value did it give?
A: 4.9% (inactive)

Q: How did the “activity change, negative = inhibition” value turn out when Cc1nc(Cl)sc1C(=O)Nc1cc(F)cc(F)c1 was run?
A: -8.97% (inactive)

Q: For Cc1cccc(C(=O)Nc2nnc(COc3ccccc3)s2)c1, which “activity change, negative = inhibition” value is on record?
A: -27.5% (inactive)

Q: COc1ccc(CN(C)C(C)C(=O)NC2CCCc3ccccc32)cc1 (configuration not stated) was tested. Which “activity change, negative = inhibition” value did it give?
A: -18.4% (inactive)

Q: How did the “activity change, negative = inhibition” value turn out when CC1CCN(c2nc3c(c(=O)n(C)c(=O)n3C)n2CCSc2nc3ccccc3s2)CC1 was run?
A: -1.96% (inactive)

Q: With O=C(NCCN1C(=O)S/C(=C\c2ccc(Cl)c(Cl)c2)C1=O)C1COc2ccccc2O1 (configuration not stated) as the compound, how does the “activity change, negative = inhibition” value read?
A: -15.7% (inactive)

Q: For Oc1ccccc1N=Cc1c(O)ccc2oc3c(c12)CCCC3, which “activity change, negative = inhibition” value is on record?
A: -4.22% (inactive)

Q: Which “activity change, negative = inhibition” value does the source give for O=C(c1cc(Br)ccc1Cl)N1CCN(c2ccccn2)CC1 here?
A: -19.3% (inactive)

Q: Which “activity change, negative = inhibition” value does the source give for O=P(O)(COc1ccccc1)COc1ccccc1 here?
A: 1.96% (inactive)

Q: With CC1CCCCC1NCC(=O)NCc1ccc(F)cc1 (configuration not stated) as the compound, how does the “activity change, negative = inhibition” value read?
A: -33.3% (inactive)

Q: For CCc1nc2ccccc2c(C(=O)Oc2cccc3cccnc23)c1C, which “activity change, negative = inhibition” value is on record?
A: 9.12% (inactive)

Q: How did the “activity change, negative = inhibition” value turn out when CCOCCCNC(=S)N1CCN(c2nc(-c3ccccc3)cs2)CC1 was run?
A: -0.951% (inactive)

Q: Which “activity change, negative = inhibition” value does the source give for COc1ccc(OC)c(NC(=O)CS(=O)(=O)Cc2ccccc2)c1 here?
A: 8.81% (inactive)
